Assay outcomes as filed in PubChem BioAssay.
Compounds with a hit are over-represented: about 11% of the library has one in this group of screens.
AMA1 RON2 block – AMA1-RON2 (P. falciparum) interaction inhibition; AlphaScreen AMA1-biotinylated RON2 peptide binding; Potency, µM (top dose mostly 58.2 µM), hits mostly inhibitors; 0.2% of 360,000 active; AID 720542; note: nearly all actives have a fitted effect of over 45% in size
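AMA1 (3D7) with his tag at 25 nM final met compounds first, then biotinylated RON2 peptide at 25 nM; detection used donor plus acceptor beads, 10 µg/mL apiece, read by AlphaScreen after 30 min at room temperature.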
Sm TGR block – blocks Schistosoma mansoni thioredoxin glutathione reductase | Potency, µM (highest dose often 114 µM), usual class: inhibitors | 3% of 360,000 active | Q962Y6 | purified TGR, DTNB reduction, TNB absorbance 405 nm; note: nearly all actives have a fitted effect of over 60% in size
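First, TGR (20 nM dispensed) and NADPH were mixed with compound. Second, a 15 min room-temperature incubation followed. Third, further NADPH and then DTNB were added to start the reaction. Finally, TNB absorbance was monitored kinetically.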
Pf growth 96h – inhibits malaria parasite growth, 96 h | 6.9% of 320,000 active | Potency, µM (series often up to 28.7 µM), most hits filed as inhibitors | P. falciparum luciferase reporter growth, 96 h | AID 504834
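Delayed-death screen, second-generation endpoint: infected erythrocytes, 2% hematocrit, 0.05% parasitemia final; 96 hours at 37 C, 5% CO2; luciferase detection reagent; luminescence decrease equals reduced growth.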
NS1 inh – inhibitors of influenza NS1 protein function | Potency, µM (titrated, usually from 46.1 µM) | 0.4% of 270,000 active; calls by dose curve; note: actives are rising curves; nearly all actives have a fitted effect of over 50% in size
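A cell-based growth assay was used: compounds that relieve NS1-induced slow growth of budding yeast raise OD600. Assay medium was yeast nitrogen base with ammonium sulphate and -URA supplement, pH 6.0, with 2% galactose.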
Pf growth 48h – P. falciparum growth inhibition at 48 hours (one generation) | P. falciparum luciferase growth in erythrocytes, 48 h | Potency, µM (highest dose often 28.7 µM), usual class: inhibitors | 5.9% of 310,000 active | AID 504832
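First compound was added to culture medium, then infected red cells at 0.1% parasitemia and 2% hematocrit (final). After incubation at 37 C under 5% CO2, luciferase detection reagent was dispensed and light output recorded.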
Each line names hits and unclear results; the compound was inactive in the other large screens. Unless noted, calls come from the whole dose curve; as a rule, active = well fitted curve in the direction sought with a large enough effect; inconclusive = small, poorly fitted or top-dose-only effect, or another doubt; inactive = no such curve, though single readings can be large; an effect the other way counts as inactive or inconclusive.

O=C(N/N=C/c1ccc(N2CCOCC2)cc1)c1ccc(O)cc1	Sm TGR block 45µM
C=CCn1c(=O)c2c(nc3n2CCCN3Cc2ccccc2)n(C)c1=O	Pf growth 48h inconclusive
COc1ccc(/C=N/n2cnc3c(sc(=S)n3-c3ccccc3)c2=O)cc1	none
O=C(CCS(=O)(=O)Cc1ccccc1)N1CCc2ccccc2C1	Sm TGR block 28µM (no result: Pf growth 96h)
O=C(CSc1nnc(-c2ccccc2)c(-c2ccccc2)n1)NCc1ccco1	Sm TGR block 40µM, Pf growth 48h 10µM
O=c1oc2ccccc2cc1-c1nc2c(s1)CCc1ccccc1-2	Sm TGR block inconclusive, Pf growth 48h inconclusive
COC(=O)CSc1nnc(CNC(=O)c2ccc(S(=O)(=O)N3CCOCC3)cc2)n1C	none (no result: NS1 inh)
CCOC(=O)C1=C(Nc2ccccc2)CC(C)(O)C(C(=O)OCC)C1c1ccc(Cl)cc1 (centres undefined)	Pf growth 96h 11.7µM, Pf growth 48h inconclusive
CC1=CC(=O)C(C(C)C)=C/C1=N\OC(=O)c1cccc2nc(C)oc12	Pf growth 96h inconclusive
CCCOCc1cc(CN2CCN(c3cccc(Cl)c3)CC2)c(O)c2ncccc12	none (no result: AMA1 RON2 block, Pf growth 96h, NS1 inh, Pf growth 48h)
CC(OC(=O)c1n[nH]c2ccccc12)C(=O)Nc1ccccc1[N+](=O)[O-] (centres undefined)	none (no result: NS1 inh)
COc1cccc(C2CC(c3c(Cl)cccc3Cl)n3nc(N)nc3N2)c1 (centres undefined)	Pf growth 96h 13µM, Pf growth 48h inconclusive
COC(=O)C1=C(C)N(Cc2ccccc2)C(=NCc2ccccc2)N[C@H]1c1ccccc1	Pf growth 96h 1.7µM, Pf growth 48h inconclusive
Cc1nnc2sc(SCc3ccccc3Cl)nn2c1=O	Pf growth 96h inconclusive, Pf growth 48h inconclusive (no result: NS1 inh)
CC(CNS(=O)(=O)c1ccc2c(c1)CC(=O)N2C)c1ccccc1 (centres undefined)	Pf growth 96h 10.4µM, Pf growth 48h 9.28µM
COc1cccc(C2c3[nH]c4ccccc4c3C[C@H]3C(=O)N(C)CC(=O)N23)c1 (some centres undefined)	Pf growth 96h 7.4µM, Pf growth 48h 7.4µM
O=C(NCc1ccccc1)c1cccc(COc2ccc3c(c2)CCC3)c1	none
Cc1cccc(CCNC(=O)C2CCCN(c3cnccn3)C2)c1 (centres undefined)	none
O=C(/C=C/N1CCOCC1)c1cc2ccccc2o1	Sm TGR block inconclusive
Cc1nc(-c2ccccn2)nc(SCC(=O)N2CCOCC2)c1Cl	NS1 inh inconclusive
Cc1ccc(N2CCN(c3ncccc3[N+](=O)[O-])CC2)c(C)c1	AMA1 RON2 block 13µM
COc1ccc(Nc2cc(C)nc3nc(C)nn23)cc1Cl	NS1 inh inconclusive (no result: Pf growth 48h)
O=C(Nc1ccccc1)c1ncoc1-c1ccc(Cl)cc1	none
CCN(CC)C(=O)CSc1nnc2nnc3cc(Cl)ccc3n12	Pf growth 96h 7.4µM, Pf growth 48h 4.7µM
CCn1c(COc2ccc(OC)cc2)nc2ccccc21	Pf growth 96h 4.65µM
CN(C)CC1CCCCC1C1(O)c2ccccc2CSc2sccc21 (centres undefined)	Pf growth 96h inconclusive, Pf growth 48h 9.3µM
CCOC(=O)N1CCN(CC(=O)c2ccc3c(c2)CCN3C(C)=O)CC1	Sm TGR block 20µM, NS1 inh inconclusive (no result: Pf growth 48h)
CCOc1cc(C2C(C#N)=C(N)Oc3n[nH]c(CC)c32)ccc1OCCN1CCOCC1 (centres undefined)	Pf growth 96h 9.3µM, Pf growth 48h inconclusive
O=C(CSc1nc2ncc(Br)cc2[nH]1)c1cccc([N+](=O)[O-])c1	none
O=C1c2cccc3cccc(c23)C(=O)N1c1ccc(O)cc1	Pf growth 96h inconclusive
O=C(O)c1cc(S(=O)(=O)N2CC=C(c3ccccc3)CC2)ccc1O	none (no result: AMA1 RON2 block, Pf growth 96h, NS1 inh, Pf growth 48h)
CCOC(=O)C1=CCC(c2ccccc2C)N(S(=O)(=O)c2ccc(C)cc2)C1 (centres undefined)	none (no result: Sm TGR block, Pf growth 96h, NS1 inh, Pf growth 48h)
Cc1nc2sc3c(c2c(=O)o1)CCCC3	Pf growth 96h 2.08µM
COc1ccc(C2c3[nH]c4ccccc4c3C[C@H]3C(=O)N(C)CC(=O)N23)cc1OC (some centres undefined)	Pf growth 96h inconclusive, Pf growth 48h inconclusive
COc1cccc(NC(=O)c2cc3c(-c4ccc(Cl)cc4)nn(C)c3s2)c1	none (no result: AMA1 RON2 block, Pf growth 96h, NS1 inh, Pf growth 48h)
COc1cc(NC(=O)c2ccccc2F)ccc1NC(=O)c1ccccc1Cl	none (no result: NS1 inh)
O=C1CN(C(=O)CSc2nc3cc(Cl)ccc3c(=O)n2Cc2ccccc2)c2ccccc2N1	Pf growth 96h inconclusive, NS1 inh inconclusive, Pf growth 48h 3.29µM
CCOC(=O)C1CCN(C(=O)CCS(=O)(=O)Cc2ccccc2)CC1	Sm TGR block 45µM
Cc1cc(C)c(S(=O)(=O)Cc2ccccc2)c(=O)[nH]1	Pf growth 96h inconclusive
Cc1ccccc1OCc1nc2ccccc2c(=O)n1/N=C/c1ccco1	Sm TGR block 40µM, Pf growth 96h inconclusive
O=c1cc(N2CCN(Cc3ccccc3)CC2)[nH]c(=O)n1Cc1ccc(F)cc1	Sm TGR block inconclusive, Pf growth 96h 3.7µM
Cc1cccc(N(CC(=O)NC2CCCCC2)C(=O)CCC(=O)Nc2ccccn2)c1	Pf growth 96h inconclusive (no result: AMA1 RON2 block)
Cc1cc(Nc2ccc(F)c(Cl)c2)n2nc(C)nc2n1	Pf growth 48h 3.29µM
CCCCNCC(=O)Nc1ccc(NC(=O)CNCCCC)cc1	Pf growth 96h 12µM, Pf growth 48h inconclusive
Cc1ccc(NC2=C(Cl)C(=O)OC2NC(=O)c2ccccc2)cc1 (centres undefined)	Pf growth 96h 1µM, Pf growth 48h inconclusive
O=C(CCN1CCCCC1)c1ccc2c(c1)OCO2	Sm TGR block 0.28µM
Cc1ccccc1Nc1nc(-c2sc(NC(=O)c3cccc(Cl)c3)nc2C)cs1	Pf growth 96h inconclusive, Pf growth 48h inconclusive (no result: AMA1 RON2 block)
C#C[C@]1(O)CC[C@H]2[C@@H]3CCC4=Cc5oncc5C[C@]4(C)[C@H]3CC[C@@]21C	none (no result: Sm TGR block, NS1 inh)
O=C(NCCCN1CCCCC1)C1CCC(=O)N1CCc1ccccc1 (centres undefined)	none
COCCN=C1Sc2nc3cc(C)c(C)cc3cc2CN1Cc1cccs1	Pf growth 96h inconclusive, Pf growth 48h 10µM
CCCc1cc(C(=O)N2CCN(C(c3ccccc3)c3ccccc3)CC2)no1	Pf growth 96h inconclusive, Pf growth 48h 12µM
Cc1cccc(N2C(=O)C(Oc3ccc(Cl)cc3Cl)C2C(=O)O)c1C (centres undefined)	Pf growth 96h 10.4µM
CC(C)N(Cc1c(O)ccc2c(=O)c(-c3ccc(Cl)cc3)coc12)C(C)C	Sm TGR block 39.8µM
CC1CCC(C(O)(C(=O)O)C2CCCCC2)CC1C (centres undefined)	none (no result: Sm TGR block, Pf growth 96h, NS1 inh, Pf growth 48h)
COCCOc1cc(NC(=O)CS(=O)CC(=O)N(C)C)c(Cl)cc1Cl (centres undefined)	Pf growth 96h inconclusive
Cc1nc(NC(=O)c2ccccc2)sc1-c1csc(Nc2cccc(Cl)c2)n1	Pf growth 96h 2.6µM, Pf growth 48h 9.3µM (no result: AMA1 RON2 block)
